Experiment [1] addresses Paired box protein Pax-6 (Homo sapiens) (UniProt P26367). Description: ATG_Pax6_CIS: Attagene CIS-FACTORIAL HepG2 Assay for human Paired Box 6 (PAX6) (AID 2282956). As to conditions: HepG2 CIS-FACTORIAL PAX6 reporter transcription, RNA readout; actives raise or lower the signal. An outline of the steps: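 HepG2 cells transiently transfected with cis-promoter-driven multiplexed reporter units sensing endogenous transcription factor activity; 24 h chemical exposure. Reporter mRNA quantified by RT-PCR, 6-FAM labelling, HpaI digestion and capillary electrophoresis; bidirectional fit versus DMSO baseline.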

Experiment [2] in a line: ATG_PXRE_CIS: Attagene CIS-FACTORIAL HepG2 Assay for human Pregnane X Receptor Element (PXRE) (AID 2282957). As to conditions: HepG2 Attagene CIS-FACTORIAL PXRE reporter, mRNA; actives raise or lower the signal. An outline of the steps:
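Transfect HepG2 with MRTUs (cis promoter elements); dose chemical, incubate 24 h; isolate RNA, RT with oligo(dT), PCR, 6-FAM label, HpaI cut, CE. Gain/loss fit vs DMSO.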

A short description of experiment [3]: ATG_PPRE_CIS: Attagene CIS-FACTORIAL HepG2 Assay for human Peroxisome Proliferator-activated Response Element (PPRE) (AID 2282958). The note with it: HepG2 PPRE cis-element reporter, Attagene transcription factor profiling; actives raise or lower the signal. An outline of the steps: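 After human HepG2 hepatoma cells were transiently transfected with cis-promoter reporter constructs, they were exposed to test chemicals for 24 hours. Reporter RNA was then reverse-transcribed, PCR-amplified, FAM-labeled, HpaI-digested and quantified by capillary electrophoresis.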

The nature of experiment [4]: ATG_RORE_CIS: Attagene CIS-FACTORIAL HepG2 Assay for human RAR-related Orphan Receptor Element (RORE) (AID 2282959). The note with it: HepG2 Attagene cis-factorial RORE reporter, mRNA; actives raise or lower the signal. An outline of the steps:
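Measured here: transcript induction of a cis-regulated reporter in HepG2 cells transiently transfected via FuGene 6. After 24 h, RNA was processed by RT-PCR and fluorescent capillary electrophoresis; DMSO defined baseline activity.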

Experiment [5] is described as follows: ATG_Sox_CIS: Attagene CIS-FACTORIAL HepG2 Assay for human SRY-box transcription factor (SOX) (AID 2282960). The note with it: HepG2 Attagene cis-factorial SOX reporter, mRNA; actives raise or lower the signal. An outline of the steps:
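Using transiently transfected HepG2 cells, reporter transcription driven by cis elements was assessed 24 h after dosing. Signal was fluorescence of capillary-separated RT-PCR products, with DMSO defining baseline activity.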

Experiment [6] concerns the target Transcription factor Sp1 (Homo sapiens) (UniProt P08047). In words: ATG_Sp1_CIS: Attagene CIS-FACTORIAL HepG2 Assay for human Specificity Protein 1 (Sp1) (AID 2282961). The note with it: HepG2 Sp1 cis-reporter transcription, actives raise or lower the signal. The gist of the method: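 After transient transfection of HepG2 cells with cis-promoter reporter units and 24 h chemical treatment, reporter transcripts were quantified by RT-PCR and capillary electrophoresis fluorescence. Gain- and loss-of-signal fitted against DMSO.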

A short description of experiment [7]: ATG_SREBP_CIS: Attagene CIS-FACTORIAL HepG2 Assay for human Sterol Regulatory Element Binding (SREBP) (AID 2282962). The note with it: HepG2 Attagene cis-factorial SREBP reporter, mRNA; actives raise or lower the signal. The gist of the method: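 HepG2 cells transiently transfected with multiplexed cis-promoter reporter units sensing endogenous transcription factors; reporter mRNA measured 24 h after dosing by RT-PCR, 6-FAM labeling, HpaI digestion and capillary electrophoresis. Bidirectional fit versus DMSO.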

Experiment [8] concerns the target Signal transducer and activator of transcription 3 (Homo sapiens) (UniProt P40763). In words: ATG_STAT3_CIS: Attagene CIS-FACTORIAL HepG2 Assay for human Signal Transducer and Activator of Transcription 3 (STAT3) (AID 2282963). The note with it: HepG2, Attagene cis-factorial STAT3 reporter transcription; actives raise or lower the signal. An outline of the steps:
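HepG2 cells transiently transfected with multiple cis-element-driven reporter units report endogenous transcription factor activity. After 24 h compound exposure, reporter mRNA is measured by RT-PCR, 6-FAM labelling, HpaI digestion and capillary electrophoresis. Fitted bidirectionally versus DMSO.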

The nature of experiment [9]: ATG_TA_CIS: Attagene CIS-FACTORIAL HepG2 Assay for human TA Basal Promoter (AID 2282964). As to conditions: HepG2 Attagene CIS-factorial TA basal promoter reporter; actives raise or lower the signal. An outline of the steps:
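Transfected HepG2, 24 h compound exposure; RNA → RT-PCR → FAM primer extension → HpaI cut → CE fluorescence. Gain/loss-of-signal fitted against DMSO negative control. Background-control readout.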

Experiment [10] can be described thus: ATG_TCF_b_cat_CIS: Attagene CIS-FACTORIAL HepG2 Assay for human T-Cell-Factor with beta-catenin (TCF/b-cat) (AID 2282965). As to conditions: HepG2 TCF/beta-catenin cis-reporter transcription, actives raise or lower the signal. An outline of the steps: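 HepG2 cells transiently transfected with cis-promoter-driven multiplexed reporter units; reporter mRNA measured 24 h after dosing by RT-PCR, FAM labelling, HpaI digestion and capillary electrophoresis. Bidirectional fitting relative to DMSO baseline.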

Drawing on PubChem BioAssay (EPA / NIEHS), this text covers outcome and AC50 for 17 compounds.

Calls of active or inactive are those of the source. How the source made its calls: active means hit-call score of the fitted dose curve at least 0.9, where 1 is the maximum; inactive means score below 0.9.

Chain of Signal transducer and activator of transcription 3 (Homo sapiens) (P40763 whole entry, looked up): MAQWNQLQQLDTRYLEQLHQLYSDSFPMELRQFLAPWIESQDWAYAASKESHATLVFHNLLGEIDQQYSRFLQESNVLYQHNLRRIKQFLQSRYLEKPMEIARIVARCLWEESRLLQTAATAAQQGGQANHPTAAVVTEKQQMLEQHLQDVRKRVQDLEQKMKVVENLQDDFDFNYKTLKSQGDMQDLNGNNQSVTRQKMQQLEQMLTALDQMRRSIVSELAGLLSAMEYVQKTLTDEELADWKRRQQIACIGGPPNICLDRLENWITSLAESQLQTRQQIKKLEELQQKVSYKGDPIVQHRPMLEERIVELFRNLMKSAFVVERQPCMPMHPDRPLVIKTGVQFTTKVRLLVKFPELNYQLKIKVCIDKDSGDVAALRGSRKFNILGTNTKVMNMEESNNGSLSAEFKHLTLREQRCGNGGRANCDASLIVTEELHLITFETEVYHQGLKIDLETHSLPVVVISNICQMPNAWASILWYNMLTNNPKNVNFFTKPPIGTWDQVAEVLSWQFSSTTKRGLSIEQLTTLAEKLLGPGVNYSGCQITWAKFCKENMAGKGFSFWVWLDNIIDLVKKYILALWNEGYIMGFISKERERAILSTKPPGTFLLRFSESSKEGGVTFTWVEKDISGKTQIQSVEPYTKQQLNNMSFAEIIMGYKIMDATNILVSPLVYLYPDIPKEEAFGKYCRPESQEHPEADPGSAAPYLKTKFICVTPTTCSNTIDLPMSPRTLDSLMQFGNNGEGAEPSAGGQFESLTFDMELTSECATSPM
Chain of Transcription factor Sp1 (Homo sapiens) (P08047 whole entry, looked up): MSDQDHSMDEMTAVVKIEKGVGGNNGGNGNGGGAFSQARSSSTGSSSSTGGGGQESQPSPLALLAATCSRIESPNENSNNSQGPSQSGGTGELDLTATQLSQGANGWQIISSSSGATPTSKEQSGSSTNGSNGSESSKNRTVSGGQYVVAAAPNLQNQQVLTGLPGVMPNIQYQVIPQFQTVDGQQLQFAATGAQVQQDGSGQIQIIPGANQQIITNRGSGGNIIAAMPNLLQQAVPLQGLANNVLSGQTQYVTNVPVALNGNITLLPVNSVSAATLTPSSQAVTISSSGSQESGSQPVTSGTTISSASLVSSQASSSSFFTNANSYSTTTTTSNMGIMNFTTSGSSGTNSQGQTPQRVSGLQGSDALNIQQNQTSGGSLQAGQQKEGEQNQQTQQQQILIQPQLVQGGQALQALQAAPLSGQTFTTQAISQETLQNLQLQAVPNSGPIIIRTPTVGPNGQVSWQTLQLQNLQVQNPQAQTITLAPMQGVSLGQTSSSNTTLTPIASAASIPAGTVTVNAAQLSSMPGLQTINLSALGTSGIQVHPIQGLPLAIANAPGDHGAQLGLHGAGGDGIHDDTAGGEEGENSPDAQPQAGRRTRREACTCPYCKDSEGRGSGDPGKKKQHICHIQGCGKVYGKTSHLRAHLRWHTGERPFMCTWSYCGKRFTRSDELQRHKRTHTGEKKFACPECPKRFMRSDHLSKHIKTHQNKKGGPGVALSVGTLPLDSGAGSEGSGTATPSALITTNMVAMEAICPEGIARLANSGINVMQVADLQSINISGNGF
Chain of Paired box protein Pax-6 (Homo sapiens) (P26367 whole entry, looked up): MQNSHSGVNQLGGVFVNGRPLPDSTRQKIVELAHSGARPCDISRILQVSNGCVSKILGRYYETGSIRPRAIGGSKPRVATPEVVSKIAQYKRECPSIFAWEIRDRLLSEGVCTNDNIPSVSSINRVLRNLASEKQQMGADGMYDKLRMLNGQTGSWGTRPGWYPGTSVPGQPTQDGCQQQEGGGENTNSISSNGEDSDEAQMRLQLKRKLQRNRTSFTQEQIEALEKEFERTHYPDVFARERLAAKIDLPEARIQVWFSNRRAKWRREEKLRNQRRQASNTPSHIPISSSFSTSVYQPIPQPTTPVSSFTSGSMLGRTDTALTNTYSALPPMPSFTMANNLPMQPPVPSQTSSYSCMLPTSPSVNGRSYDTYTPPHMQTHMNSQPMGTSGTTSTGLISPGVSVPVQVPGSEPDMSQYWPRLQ

By AC50 is commonly meant the concentration at which the activity in the assay is half-maximal. Consider `COP(=O)(OC)SCn1c(=O)oc2cc(Cl)cnc21`, for which the outcome in [1], in experiment [3], in experiment [4], in experiment [5], in experiment [6] and in experiment [7] was inactive. The result in [8] and in [9] was inactive. For the same compound, the values for the AC50 in experiment [2] and in [10] were 8.16 µM (active) and 10 µM (active), respectively.
As for `CCc1cccc(CC)c1N(COC)C(=O)CCl`, the compound was classed as inactive in [1], in experiment [3], in experiment [4], in [5], in experiment [7] and in experiment [8]. The result in experiment [9] and in [10] was inactive. Besides, the AC50 in experiment [2] is 1.15 µM (active); in experiment [6], 7.75 µM (active).
`CCOC(=O)COc1cc(-c2nn(C)c(OC(F)F)c2Cl)c(F)cc1Cl`: the outcome in experiment [1], in [3], in experiment [4], in experiment [5], in [6] and in [7] was inactive. The compound was classed as inactive in experiment [8], in [9] and in experiment [10]. In experiment [2], the half-maximal activity concentration (AC50) was 47.3 µM (active).
Turning to `CCCOc1nn(C(=O)NS(=O)(=O)c2ccccc2C(=O)OC)c(=O)n1C`, the result in experiment [1], in experiment [3], in [4], in experiment [5], in [6] and in experiment [7] was inactive. Besides, the call in experiment [8], in experiment [9] and in experiment [10] was inactive. Moreover, in experiment [2], the AC50 is 50 µM (active).
On to `CCOP(=S)(Oc1cnc(C(C)(C)C)nc1)OC(C)C` (centres undefined), for which the outcome in experiment [1], in experiment [3], in experiment [5], in experiment [8], in experiment [9] and in [10] was inactive. Besides, the AC50 is 1.84 µM (active) in experiment [2], 13.1 µM (active) in experiment [4], 28.1 µM (active) in experiment [6] and 23.2 µM (active) in [7].
With `CC1=NNC(=O)N(/N=C/c2cccnc2)C1`, the outcome in experiment [1], in [2], in experiment [3], in experiment [4], in [5] and in [6] was inactive. In addition, the compound was called inactive in experiment [7], in [8], in experiment [9] and in experiment [10].
In the case of `COP(=O)(OC)C(O)C(Cl)(Cl)Cl` (centres undefined), the compound was called inactive in [1], in experiment [4], in experiment [5], in [6], in [7] and in experiment [9]. Further, the compound was called inactive in experiment [10]. The AC50 in [2] is 16.1 µM (active); in [3] it was 41.5 µM (active).
Regarding `CN(C)NC(=O)CCC(=O)O`, the outcome in [1], in experiment [2], in [3], in experiment [4], in [5] and in [6] was inactive. Moreover, the compound was classed as inactive in [7], in [9] and in experiment [10].
`CCOC(=O)CC(SP(=O)(OC)OC)C(=O)OCC` (centres undefined): the result in [1], in [4], in experiment [5], in experiment [6], in [7] and in experiment [9] was inactive. The compound was called inactive in experiment [10]. Also, the results for the AC50 in experiment [2] and in [3] were 34.8 µM (active) and 39.7 µM (active), respectively.
As for `COc1ccc(C(=CC(=O)N2CCOCC2)c2ccc(Cl)cc2)cc1OC`, the compound was called inactive in [1], in experiment [5], in experiment [6], in experiment [7], in experiment [8] and in experiment [9]. In addition, the outcome in experiment [10] was inactive. Also, the AC50 in [2] is 5.15 µM (active); in experiment [3], 21.8 µM (active); in experiment [4], 5.72 µM (active).
As for `CNC(=O)ON=C(C)SC`, the result in [1], in experiment [2], in experiment [3], in experiment [4], in [5] and in experiment [6] was inactive. Moreover, the call in experiment [7], in experiment [9] and in [10] was inactive.
Regarding `CN1COCN(Cc2cnc(Cl)s2)C1=N[N+](=O)[O-]`, the compound was called inactive in experiment [1], in experiment [3], in experiment [4], in [5], in experiment [6] and in [7]. For the same compound, the outcome in experiment [9] and in experiment [10] was inactive. The AC50 in experiment [2] was 50 µM (active).
Consider `CCC(=NOC/C=C/Cl)C1=C(O)CC(C2CCOCC2)CC1=O` (centres undefined), for which the outcome in experiment [1], in [2], in [3], in experiment [4], in [5] and in experiment [6] was inactive. Besides, the outcome in experiment [7], in [8], in [9] and in experiment [10] was inactive.
Regarding `CCCSP(=O)(OCC)Oc1ccc(Br)cc1Cl` (centres undefined), the compound was classed as inactive in experiment [1], in experiment [3], in experiment [4], in [5], in experiment [6] and in experiment [8]. Moreover, the compound was classed as inactive in experiment [9] and in experiment [10]. For the same compound, the AC50 was 3.04 µM (active) in [2] and 1.31 µM (active) in [7].
For the compound `C=C(C)[C@H]1Cc2c(ccc3c2O[C@@H]2COc4cc(OC)c(OC)cc4[C@@H]2C3=O)O1`, the compound was called inactive in experiment [1], in [2], in [4], in [5], in experiment [9] and in experiment [10]. Further, the values for the AC50 in experiment [3], in experiment [6] and in experiment [7] were 0.0321 µM (active), 0.039 µM (active) and 0.00445 µM (active), respectively.
For the compound `CC1(C(=O)Nc2ccc(O)c(Cl)c2Cl)CCCCC1`, the result in [1], in experiment [5], in experiment [6], in experiment [8], in [9] and in experiment [10] was inactive. Further, the AC50 in experiment [2] is 2.91 µM (active); in [3] it was 36.3 µM (active); in experiment [4], 50 µM (active); in experiment [7] it was 23.1 µM (active).
For `CCOP(=S)(OCC)OC(Cl)C(Cl)(Cl)Cl` (centres undefined), the call in experiment [1], in experiment [3], in [4], in experiment [5], in [6] and in experiment [8] was inactive. For the same compound, the compound was classed as inactive in [9] and in experiment [10]. In addition, the values for the AC50 in [2] and in experiment [7] were 35.6 µM (active) and 38.5 µM (active), respectively.
